Assay [1] is described as follows: antimalarial activity against Dd2 strain (AID 2302;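 active means growth inhibition above 50% at the single 2 µM test dose, taken to imply half-maximal potency below 2 µM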;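 further: 0% = DMSO untreated growth and 100% = chloroquine plus artemisinin killed control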). Particulars: P. falciparum Dd2 in RBCs, LDH growth readout, 72 h; at 2 µM; active compounds read high.
The nature of assay [2]: human hepatoma cell viability loss – ATP luminescence, cytotoxicity control for P. falciparum antimalarial project, primary screen (AID 2303;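 active means inhibition above 50%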;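 further: 0% = DMSO wells and 100% = digitonin-killed cells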). Conditions: HepG2 viability, 24-48 h, at 10 µM, active compounds read high.
Assay [3] deals with L-lactate dehydrogenase (Plasmodium falciparum (isolate CDC / Honduras)) (UniProt Q27743). The experiment in a line: PfLDH activity inhibition – cell lysate, 3D7 strain, counter-screen for P. falciparum growth inhibition project (AID 2304).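 Further: 0% = vehicle and 100% = reference inhibitor.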 Conditions: P. falciparum 3D7 crude extract, LDH APAD/NBT absorbance; at 2 µM; active compounds read high. On the technique in general: The purpose of a counterscreen is to sort out artefacts and off-target activity.
L-lactate dehydrogenase (Plasmodium falciparum (isolate CDC / Honduras)), sequence (Q27743 whole entry, looked up): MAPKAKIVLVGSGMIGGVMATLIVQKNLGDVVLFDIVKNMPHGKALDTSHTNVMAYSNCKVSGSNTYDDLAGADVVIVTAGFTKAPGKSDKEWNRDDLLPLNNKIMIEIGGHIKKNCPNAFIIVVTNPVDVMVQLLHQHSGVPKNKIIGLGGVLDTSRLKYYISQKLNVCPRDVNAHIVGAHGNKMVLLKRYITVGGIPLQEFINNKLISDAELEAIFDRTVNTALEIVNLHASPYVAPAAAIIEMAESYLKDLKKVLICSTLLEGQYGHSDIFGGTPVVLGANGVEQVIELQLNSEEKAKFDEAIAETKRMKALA

A short description of assay [4]: inhibition of 3D7 malaria parasite growth – strain 3D7 (AID 2306).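 Further: 0% = DMSO wells and 100% = chloroquine plus artemisinin control wells.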 Conditions: P. falciparum 3D7 erythrocytic growth, LDH absorbance, 72 h; at 2 µM; active compounds read high.
The target of assay [5] is Calcium-dependent protein kinase 1 (Plasmodium falciparum (isolate 3D7)) (UniProt P62344). The experiment in a line: PfCDPK1 kinase inhibitors, biochemical, TCAMS library (AID 1159585; cut-off not given, nearly all actives have IC50 up to about 0.98 µM;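 further: inhibitors leave more ATP so luminescence rises with inhibition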). Conditions: recombinant PfCDPK1, Kinase-Glo ATP depletion luminescence.
Calcium-dependent protein kinase 1 (Plasmodium falciparum (isolate 3D7)), sequence (P62344 whole entry, looked up): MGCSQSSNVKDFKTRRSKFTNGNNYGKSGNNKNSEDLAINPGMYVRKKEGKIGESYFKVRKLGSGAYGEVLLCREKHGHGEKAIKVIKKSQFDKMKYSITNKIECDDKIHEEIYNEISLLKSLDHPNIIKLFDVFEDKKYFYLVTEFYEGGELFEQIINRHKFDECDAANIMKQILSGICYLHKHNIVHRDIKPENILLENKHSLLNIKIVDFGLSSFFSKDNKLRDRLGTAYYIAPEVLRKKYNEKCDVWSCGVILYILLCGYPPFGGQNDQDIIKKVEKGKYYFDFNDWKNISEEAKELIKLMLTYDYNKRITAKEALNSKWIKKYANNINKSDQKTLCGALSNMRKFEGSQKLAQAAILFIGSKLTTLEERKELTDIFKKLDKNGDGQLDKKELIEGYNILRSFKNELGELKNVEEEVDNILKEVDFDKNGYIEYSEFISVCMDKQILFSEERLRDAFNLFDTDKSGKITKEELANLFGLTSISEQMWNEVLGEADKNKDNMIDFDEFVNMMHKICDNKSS
The target of assay [6] is Plasmodium falciparum protein kinase 6 (PK6, PF3D7_1337100) (UniProt Q8IDW1). As to the kind of experiment: PfPK6 kinase inhibitors, biochemical, TCAMS library (AID 1159586). Conditions: recombinant PfPK6, Kinase-Glo ATP depletion luminescence. (In general: Kinase-Glo reads ATP consumption through a luciferase reaction.)
Plasmodium falciparum protein kinase 6 (PK6, PF3D7_1337100), sequence (Q8IDW1 1-305): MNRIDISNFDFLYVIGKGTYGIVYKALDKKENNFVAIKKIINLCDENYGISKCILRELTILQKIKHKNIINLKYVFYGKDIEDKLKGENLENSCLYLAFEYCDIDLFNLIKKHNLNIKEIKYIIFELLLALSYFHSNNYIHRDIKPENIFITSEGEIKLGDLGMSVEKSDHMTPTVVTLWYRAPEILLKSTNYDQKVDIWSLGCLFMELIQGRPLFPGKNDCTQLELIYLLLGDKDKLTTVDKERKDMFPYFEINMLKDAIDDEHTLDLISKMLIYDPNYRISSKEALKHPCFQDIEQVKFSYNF
In assay [7] the target is Protein kinase 7 (PK7), Plasmodium falciparum 3D7 (PF3D7_0213400) (UniProt Q7YTF7). As to the kind of experiment: inhibition of Plasmodium PK7 catalytic activity – biochemical, TCAMS antimalarial set, Kinase-Glo luminescence (AID 1159587). Particulars: recombinant PfPK7, Kinase-Glo ATP depletion luminescence.
Protein kinase 7 (PK7), Plasmodium falciparum 3D7 (PF3D7_0213400), sequence (Q7YTF7 1-343): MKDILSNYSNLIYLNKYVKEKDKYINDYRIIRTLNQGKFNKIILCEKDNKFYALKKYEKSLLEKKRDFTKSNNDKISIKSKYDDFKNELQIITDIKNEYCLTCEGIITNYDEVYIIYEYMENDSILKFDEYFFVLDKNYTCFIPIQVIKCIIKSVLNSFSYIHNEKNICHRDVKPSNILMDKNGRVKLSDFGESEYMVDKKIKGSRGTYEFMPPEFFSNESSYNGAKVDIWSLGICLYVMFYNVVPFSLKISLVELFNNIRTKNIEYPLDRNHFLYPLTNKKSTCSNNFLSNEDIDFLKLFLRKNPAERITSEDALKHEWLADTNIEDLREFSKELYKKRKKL
The target of assay [8] is Calcium-dependent protein kinase 4 (Plasmodium falciparum (isolate 3D7)) (UniProt Q8IBS5). As to the kind of experiment: PfCDPK4 kinase inhibitors, biochemical, TCAMS library (AID 1159588; cut-off not given, nearly all actives have IC50 up to about 0.91 µM). Conditions: recombinant PfCDPK4, Kinase-Glo ATP depletion luminescence.
Calcium-dependent protein kinase 4 (Plasmodium falciparum (isolate 3D7)), sequence (Q8IBS5 whole entry, looked up): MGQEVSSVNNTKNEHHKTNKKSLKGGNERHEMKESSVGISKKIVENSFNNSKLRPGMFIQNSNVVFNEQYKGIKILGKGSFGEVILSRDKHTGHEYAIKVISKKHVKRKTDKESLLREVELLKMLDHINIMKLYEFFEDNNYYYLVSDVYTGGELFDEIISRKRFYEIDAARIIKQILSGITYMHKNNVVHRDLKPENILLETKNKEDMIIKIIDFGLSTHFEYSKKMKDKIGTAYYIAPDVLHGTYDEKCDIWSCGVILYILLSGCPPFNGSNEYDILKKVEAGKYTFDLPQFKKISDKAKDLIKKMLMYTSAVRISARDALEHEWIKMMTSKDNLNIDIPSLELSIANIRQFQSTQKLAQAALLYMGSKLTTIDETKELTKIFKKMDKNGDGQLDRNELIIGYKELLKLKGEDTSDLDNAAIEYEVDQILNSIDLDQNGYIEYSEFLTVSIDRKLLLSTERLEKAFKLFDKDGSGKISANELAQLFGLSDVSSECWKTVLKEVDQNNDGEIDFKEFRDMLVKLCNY

A number with no mark means an inactive call. For some of these results: Potency and affinity values are given separately. Calls of active or inactive are those of the source. Unless noted, how the calls were made is not given here.

Broadly, the inhibition is the change of the read-out against control, counted positive when it falls. On to `COC(=O)Nc1ccc(-c2ccc(C(=O)NC3CCN(C[C@H](O)c4ccnc5ccc(OC)cc45)CC3)cc2)c(C)c1`, for which the growth inhibition in assay [1] is 97% (active); in assay [4], 100% (active). In addition, the inhibition is 32% in assay [2] and -2% in assay [3]. Besides, the outcome in assay [5], in assay [6], in assay [7] and in assay [8] was inactive.

In the case of `CCNc1cc(C(=O)N[C@@H](Cc2cc(F)cc(F)c2)[C@H](O)CNCc2cccc(C(F)(F)F)c2)cc(N2CCCCS2(=O)=O)c1`, the figures for the growth inhibition in assay [1] and in assay [4] were 80% (active) and 99% (active), respectively. Moreover, the inhibition in assay [2] was 1%; in assay [3], -8%. For the same molecule, the outcome in assay [5], in assay [6], in assay [7] and in assay [8] was inactive.

With `Oc1ccc(CCNc2nc(NCc3ccccc3-c3ccc(F)cc3)nc(N3CCNCC3)n2)cc1`, the figures for the growth inhibition in assay [1] and in assay [4] were 24% and 92% (active), respectively. The inhibition in assay [2] is 15%; in assay [3] it was 0%. Moreover, the outcome in assay [5], in assay [6], in assay [7] and in assay [8] was inactive.

On to `CN1c2ccccc2Sc2cc(CNCCSCCNCc3ccc4c(c3)Sc3ccccc3N4C)ccc21`, for which the values for the growth inhibition in assay [1] and in assay [4] were 44% and 84% (active), respectively. In addition, the inhibition was 58% (active) in assay [2] and 0% in assay [3]. Also, the outcome in assay [5], in assay [6], in assay [7] and in assay [8] was inactive.

Turning to `CC1(C)C=C(c2ccncc2)c2cc(Cl)ccc2O1`, the growth inhibition in assay [1] is 22%; in assay [4], 97% (active). In addition, the inhibition in assay [2] was -4%; in assay [3] it was 1%. Moreover, the outcome in assay [5], in assay [6], in assay [7] and in assay [8] was inactive.

On to `O=C(/C=C/c1ccc(Cl)c(Cl)c1)NC1CCC(CN2CCC(c3coc4ccccc34)CC2)CC1` (stereo not given), for which the growth inhibition in assay [1] was 41%; in assay [4], 102% (active). For the same molecule, the figures for the inhibition in assay [2] and in assay [3] were 40% and 3%, respectively. The result in assay [5], in assay [6], in assay [7] and in assay [8] was inactive.

For `O=[N+]([O-])c1ccc(Nc2nc(NN=Cc3ccc(-c4ccc([N+](=O)[O-])cc4)o3)nc(Nc3ccccc3)n2)cc1`, the growth inhibition in assay [1] is 74% (active); in assay [4], 101% (active). Besides, the inhibition in assay [2] is -9%; in assay [3], -5%. For the same molecule, the outcome in assay [5], in assay [6], in assay [7] and in assay [8] was inactive.

Regarding `CC(C)(C)C(=O)Nc1c(-c2cc(=O)oc3cc4c(cc23)CCC4)oc2ccccc12`, the growth inhibition in assay [1] is 100% (active); in assay [4] it was 101% (active). Further, the values for the inhibition in assay [2] and in assay [3] were -5% and 3%, respectively. In addition, the outcome in assay [5], in assay [6], in assay [7] and in assay [8] was inactive.

For the molecule `Cc1ccc(C2(CN3CCC(NC(=O)c4ccn[nH]4)CC3)CCCCC2)cc1`, the growth inhibition in assay [1] is 96% (active); in assay [4], 97% (active). Moreover, the inhibition is -6% in assay [2] and -3% in assay [3]. Further, the outcome in assay [5], in assay [6], in assay [7] and in assay [8] was inactive.

For `Cc1cc(NCC2CCN(CC3CCCCC3)C2)nc(Nc2ccc(Cl)cc2)n1` (stereo not given), the values for the growth inhibition in assay [1] and in assay [4] were 74% (active) and 101% (active), respectively. Besides, the figures for the inhibition in assay [2] and in assay [3] were 2% and -3%, respectively. In addition, the result in assay [5], in assay [6], in assay [7] and in assay [8] was inactive.

For `COc1ccc(-c2cccc(NC(=O)c3cccc(Cl)c3)c2)cc1CN(C)CCN(C)C`, the values for the growth inhibition in assay [1] and in assay [4] were 73% (active) and 101% (active), respectively. Besides, the inhibition in assay [2] was 32%; in assay [3] it was 4%. Moreover, the outcome in assay [5], in assay [6], in assay [7] and in assay [8] was inactive.

For `NC1=NC2(CCCCC2)N(Cc2ccc(Cl)c(Cl)c2)C(N)=N1`, the growth inhibition in assay [1] is 76% (active); in assay [4] it was 86% (active). Further, the inhibition is 22% in assay [2] and -3% in assay [3]. The outcome in assay [5], in assay [6], in assay [7] and in assay [8] was inactive.

As for `O=C1OC2(CCN(C(=O)c3ccc(-n4cnnn4)cc3)CC2)CN1Cc1ccc(Cl)c(Cl)c1`, the growth inhibition is 70% (active) in assay [1] and 97% (active) in assay [4]. For the same molecule, the figures for the inhibition in assay [2] and in assay [3] were 11% and -7%, respectively. Also, the outcome in assay [5], in assay [6], in assay [7] and in assay [8] was inactive.

Turning to `CN(C)CCNc1cc(-c2cccnc2)nc(-c2ccncc2)n1`, the growth inhibition is 98% (active) in assay [1] and 100% (active) in assay [4]. Further, the inhibition is 33% in assay [2] and -5% in assay [3]. Besides, the result in assay [5], in assay [6], in assay [7] and in assay [8] was inactive.

As to `CN(C)c1ccc(C=C2SC(=Nc3ccccc3)N(c3ccccc3)C2=O)cc1[N+](=O)[O-]`, the growth inhibition in assay [1] is 82% (active); in assay [4] it was 96% (active). For the same molecule, the inhibition in assay [2] was 9%; in assay [3], 7%. The outcome in assay [5], in assay [6], in assay [7] and in assay [8] was inactive.

On to `c1ccc(-c2nc(Nc3nc4ccccc4[nH]3)[nH]c2-c2ccccc2)cc1`, for which the growth inhibition is 61% (active) in assay [1] and 96% (active) in assay [4]. Also, the results for the inhibition in assay [2] and in assay [3] were 14% and -5%, respectively. For the same molecule, the outcome in assay [5], in assay [6], in assay [7] and in assay [8] was inactive.

Turning to `c1ccc(CN2CCC(NCc3ccccc3-c3cccc(CNCc4ccc5c(c4)OCO5)c3)CC2)cc1`, the growth inhibition in assay [1] was 69% (active); in assay [4], 102% (active). In addition, the values for the inhibition in assay [2] and in assay [3] were 37% and 4%, respectively. Besides, the result in assay [5], in assay [6], in assay [7] and in assay [8] was inactive.

On to `CC1(C)N=C(N)N=C(N)N1OCCCOc1cccc(Cl)c1`, for which the growth inhibition in assay [1] and in assay [4] was 95% (active) in each case. The inhibition is 65% (active) in assay [2] and -4% in assay [3]. In addition, the outcome in assay [5], in assay [6], in assay [7] and in assay [8] was inactive.

With `O=C(NCc1ccccc1)c1ccc(C(=O)NCC2CNCCO2)cc1` (stereo not given), the growth inhibition was -1% in assay [1] and 92% (active) in assay [4]. Further, the inhibition in assay [2] was 4%; in assay [3], -4%. For the same molecule, the outcome in assay [5], in assay [6], in assay [7] and in assay [8] was inactive.

Take `Cc1nc(Nc2ccncc2)cc(-c2ccncc2)n1`: the growth inhibition in assay [1] is 3%; in assay [4], 100% (active). Further, the inhibition was 6% in assay [2] and -2% in assay [3]. Moreover, the outcome in assay [5], in assay [6], in assay [7] and in assay [8] was inactive.

Values taken from PubChem BioAssay.
